# TDP1 cell noCPT: qHTS for Inhibitors of human tyrosyl-DNA phosphodiesterase 1 (TDP1): qHTS in cells in absence of CPT. AID 686978, 2013. Potency, µM (highest dose often 46.2 µM), hits mostly inhibitors. hit rate 15% among 420,000. DT40 Tdp1-/- hTDP1 cells, no CPT, ATP luminescence, 48 h; further: nearly all actives have a fitted effect of over 55% in size
#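 No-CPT arm: Tdp1-/-;hTDP1 DT40 cells (400/well) plus compounds, incubated ≥48 hr at 37 °C. Readout CellTiter-Glo luminescence.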
# RORgamma inh: inhibitors of mouse ROR gamma transcriptional activity | P51450 | Drosophila S2 Gal4-RORgamma UAS-luciferase reporter, 20 h | Potency, µM (doses to about 53.6 µM), usual class: inhibitors | hit rate 5.4% among 310,000 | AID 2551; further: nearly all actives have a fitted effect of over 60% in size
# Target sequence (P51450 whole entry, looked up, the tested form may be a part): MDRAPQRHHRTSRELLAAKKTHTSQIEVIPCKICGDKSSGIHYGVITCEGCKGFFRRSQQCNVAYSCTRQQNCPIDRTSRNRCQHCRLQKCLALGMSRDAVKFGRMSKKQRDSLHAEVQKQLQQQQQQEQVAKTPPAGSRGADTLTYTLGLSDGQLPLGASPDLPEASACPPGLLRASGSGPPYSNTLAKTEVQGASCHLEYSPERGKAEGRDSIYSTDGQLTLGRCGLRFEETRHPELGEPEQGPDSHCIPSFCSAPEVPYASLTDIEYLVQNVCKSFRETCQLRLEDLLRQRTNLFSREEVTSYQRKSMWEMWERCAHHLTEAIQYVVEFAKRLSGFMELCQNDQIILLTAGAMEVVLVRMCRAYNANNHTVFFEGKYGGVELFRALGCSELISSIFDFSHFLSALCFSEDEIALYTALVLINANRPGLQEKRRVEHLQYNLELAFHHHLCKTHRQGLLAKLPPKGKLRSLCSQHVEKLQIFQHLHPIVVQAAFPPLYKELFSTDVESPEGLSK
#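 In this cell-based reporter format, copper sulfate (700 uM final) drives Gal4–ROR gamma fusion expression from a metallothionein promoter in Drosophila Schneider cells; compounds preincubated 1 hr, reporter read after 20 hr at ambient temperature.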
# TDP1 block: blocks human tyrosyl-DNA phosphodiesterase 1; Q9NUW8; recombinant TDP1, AlphaScreen DNA substrate cleavage; Potency, µM (doses to about 130 µM), usual class: inhibitors; hit rate 0.28% among 350,000; AID 485290; further: nearly all actives have a fitted effect of over 40% in size
#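 Enzyme-compound mixtures sat 15 min at room temperature, followed by a 5 min reaction with 15 nM final substrate and 10 min with AlphaScreen beads. Recombinant human Tdp1 was used at 1 nM final.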
# DT40 TDP1 CPT: growth inhibition of DT40 Tdp1-/-;hTDP1 cells with camptothecin (screen for TDP1 inhibitors); chicken DT40 Tdp1-/-;hTDP1 cells + 20 nM CPT, ATP luminescence, 48 h; Potency, µM (highest dose often 46.2 µM), most hits filed as inhibitors; AID 686979; hit rate 12% among 420,000; further: nearly all actives have a fitted effect of over 55% in size
#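 Cell growth measured by CellTiter-Glo luminescence after a minimum 48 h, 37 C compound exposure with 20 nM CPT in Tdp1-knockout DT40 cells stably expressing hTDP1, seeded 400/well; qHTS titration format.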
# VP16 counter: counter-screen for ROR gamma inhibitors: Gal4-VP16 reporter; Potency, µM (series often up to 53.6 µM), hits mostly inhibitors; Drosophila S2 Gal4-VP16 UAS-luciferase, luminescence, 20 h; AID 2546; hit rate 3.5% among 310,000;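 further: Gal4-VP16 expression switched on by copper sulfate through the metallothionein promoter; nearly all actives have a fitted effect of over 50% in size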
# A number is an active result; i = inactive; ? = inconclusive; nt = not tested or not shown. Shown are actives, neighbours in structure and some others; about 19% of the full set was active somewhere. The call rests on the fitted dose curve; in most records, active means well fitted curve in the direction sought with a large enough effect; inconclusive means small, poorly fitted or top-dose-only effect, or another doubt; inactive means no such curve, though single readings can be large; an effect the other way counts as inactive or inconclusive.
SMILES,TDP1 cell noCPT,RORgamma inh,TDP1 block,DT40 TDP1 CPT,VP16 counter
COc1cc(C(=O)Nc2cccc3ncccc23)cc(OC)c1OC,i,35µM,i,i,i
O=C(NC(=S)NCc1ccccc1)c1ccccc1[N+](=O)[O-],?,7.9µM,i,i,16µM
O=C1Nc2ccc(S(=O)(=O)Nc3ccccc3O)c3cccc1c23,i,nt,i,i,nt
O=C(C1CCN(c2ncnc3c2nc2n3CCCCC2)CC1)N1CCN(c2ccccc2)CC1,21µM,nt,i,?,nt
CCn1cc(C2N3CC4(CC)CN2CC(CC)(C3)C4=O)c2ccccc21 (stereo not given),18.4µM,nt,i,?,nt
COc1ccc(N2CCN(C(=O)Cn3cnc4sc(C)c(S(=O)(=O)N5CCC(C)CC5)c4c3=O)CC2)cc1,23µM,nt,i,?,nt
O=C(CC1NCCNC1=O)Nc1ccc(Cl)c(Cl)c1 (stereo not given),i,i,i,i,i
O=[N+]([O-])c1cccc(COc2cccc(CN3CCOCC3)c2)c1,i,nt,nt,i,nt
CCOC(=O)c1[nH]cnc1C(=O)Nc1ccccc1,i,?,i,i,?
C[C@]1(C(=O)NCCCNc2ncc(C(F)(F)F)cc2Cl)C=C[C@@H](Cc2ccccc2)N1C(=O)c1ccccc1,26µM,?,i,?,?
COc1cc(C(=O)NC(c2ccc(Cl)cc2)c2cc(Cl)c3cccnc3c2O)cc(OC)c1OC (stereo not given),5.2µM,nt,i,10µM,nt
O=C(NCCc1ccccc1)C1CCCN1C(=O)Nc1ccc(Cl)cc1 (stereo not given),?,i,i,16.4µM,i
Cc1cc(C)n(CC(O)COc2ccc(Cl)cc2)n1 (stereo not given),i,i,nt,i,i
O=C(NC(=S)N(Cc1ccccc1)Cc1ccccc1)c1ccccc1F,?,0.25µM,i,?,0.71µM
COc1ccc(Cl)cc1NC(=O)CN(C)CC(=O)Nc1ccc(S(N)(=O)=O)cc1,i,i,i,i,i
O=S(=O)(c1ccc(Br)cc1)N1CCN(c2ccccc2)CC1,i,i,nt,i,i
CCN(CC)S(=O)(=O)c1cc(NC(=O)CNc2c(C)n(C)n(-c3ccccc3)c2=O)ccc1C,i,i,i,i,i
O=C(/C=C/c1ccc(Cl)cc1Cl)N1CCN(c2ccc([N+](=O)[O-])c(N3CCOCC3)c2)CC1,23µM,i,i,?,?
CC1CCC(NC(=O)c2ccc(CS(=O)(=O)c3ccc(Cl)cc3)o2)CC1 (stereo not given),18µM,nt,i,18µM,nt
CC(C)C(NC(=O)OCc1ccccc1)C(=O)OCC(=O)NC1CC1 (stereo not given),i,i,i,i,i
Cc1cccc(CN2C(=O)N/C(=C/c3cc(C)n(-c4cc(C)ccn4)c3C)C2=O)c1,23µM,i,i,?,i
COc1ccc(CNc2ncncc2-c2ccc(N(C)C)cc2)c(OC)c1,?,i,nt,18µM,i
Cc1ccc(-c2nnc3ccc(SCC(=O)OCc4ccccc4)nn23)cc1,?,nt,i,i,nt
CCN(C(=O)c1cn(CC)c(=O)c2cc(OC)c(OC)cc12)c1ccccc1F,21µM,nt,i,i,nt
COc1ccc(/C=C2\Oc3cc(OCC(=O)N4CCC[C@H]4C(=O)O)ccc3C2=O)cc1OC,i,i,nt,i,i
SMILES,TDP1 cell noCPT,RORgamma inh,TDP1 block,DT40 TDP1 CPT,VP16 counter
COc1ccc(OC)c(CCNC(=O)C(=O)Nc2ccc3nc4n(c(=O)c3c2)CCCCC4)c1,15µM,i,i,13µM,i
C=C(C)Cn1c(SCC(=O)Nc2cccc(Cl)c2)nc2sc3c(c2c1=O)CCCC3,15µM,nt,nt,?,nt
Cc1noc(C)c1COc1ccccc1C(=O)N(C)Cc1ccc(F)cc1,?,nt,i,?,nt
Cc1ccc(NC(=O)Cn2c(=O)nc(-c3ccccc3)c3ccccc32)cc1F,i,nt,i,i,nt
CCOc1ccc(S(=O)(=O)N2CCOCC2)cc1NC(=O)Cc1c(F)cccc1Cl,i,nt,nt,?,nt
O=C(c1cccc(NS(=O)(=O)c2cccc(F)c2)c1)N1CCN(c2ccccc2)CC1,?,i,nt,i,i
O=C(CSCc1cnn(-c2ccccc2)c1-n1cccc1)NCc1cccc(Cl)c1,23.1µM,nt,i,16.4µM,nt
O=C(c1cccc2ccccc12)N1CCC(N2CCN(c3ccccc3)CC2)CC1,?,i,i,i,i
O=C(NNC(=O)C1CC=CCC1)c1cccc(Br)c1 (stereo not given),i,nt,nt,i,nt
CCOC(=O)C1(CC2CCCCO2)CCN(C(=O)Nc2ccc(SC)cc2)CC1 (stereo not given),?,i,i,i,i

# High-throughput results: PubChem, National Center for Advancing Translational Sciences (NCATS)
